Compound activity deposited in PubChem BioAssay by National Center for Advancing Translational Sciences (NCATS).
The list is not random: actives were taken first. Their share in the collection is about 1.3%.
PGK inhibitor = T. brucei PGK inhibition | P07378 | PGK/GAPDH coupled, Kinase-Glo luminescence, 60 min | Potency, µM (top dose mostly 57.5 µM), for the others: at the highest dose activity change, negative = inhibition, usual class: inhibitors | 0.043% of 380,000 active; further: potency means the concentration at half of the fitted maximal effect; on the % scale 0 is the no-effect control and ±100 the full control effect; nearly all actives have a fitted effect of over 60% in size
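Recombinant glycosomal PGK reaction used 1,3-bisphosphoglycerate generated in-well by GAPDH (100nM final) in 100mM TEA pH 7.6, 5mM MgCl2, 0.01% Tween-20. After 60 minutes at room temperature, ATP was read by Kinase-Glo Plus luminescence end-point.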
WRN helicase inh = WRN helicase (human) inhibition; WRN helicase unwinding, fluorescent forked duplex, kinetic; Q14191; Potency, µM (doses to about 114 µM), for the others: top-dose activity change, negative = inhibition, actives largely listed as inhibitors; 0.46% of 360,000 active; AID 651768; further: potency means the concentration at half of the fitted maximal effect; on the % scale 0 is the no-effect control and ±100 the full control effect; nearly all actives have a fitted effect of over 55% in size
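Screening of the MLSMR collection measured strand separation of a quenched forked DNA duplex (100 nM) by 20 nM WRN with 2 mM ATP, all final. Compounds were preincubated with enzyme 15 min at room temperature.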
FEN1 inh = human FEN1 inhibition; 0.35% of 390,000 active; Recombinant FEN1 flap cleavage, fluorescence, 15 min; P39748; Potency, µM (titrated, usually from 114 µM), inactives show top-dose activity change, negative = inhibition, hits mostly inhibitors; further: potency means the concentration at half of the fitted maximal effect; on the % scale 0 is the no-effect control and ±100 the full control effect; nearly all actives have a fitted effect of over 65% in size
Target sequence (P39748 whole entry, looked up): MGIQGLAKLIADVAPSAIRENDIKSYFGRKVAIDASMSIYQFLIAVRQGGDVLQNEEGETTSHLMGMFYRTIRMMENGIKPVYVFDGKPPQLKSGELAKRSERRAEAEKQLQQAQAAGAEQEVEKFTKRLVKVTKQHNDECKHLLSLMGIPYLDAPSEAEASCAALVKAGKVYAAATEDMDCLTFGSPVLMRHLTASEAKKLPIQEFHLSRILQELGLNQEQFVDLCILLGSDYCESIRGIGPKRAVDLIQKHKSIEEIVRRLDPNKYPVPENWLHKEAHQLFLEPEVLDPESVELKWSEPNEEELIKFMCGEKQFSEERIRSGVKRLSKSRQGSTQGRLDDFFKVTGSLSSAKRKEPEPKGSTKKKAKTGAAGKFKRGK
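Enzyme 10 nM, 15 min RT preincubation with compound; start with substrate 50 nM final; reads at 0 and 15 min; qHTS titration, four-parameter Hill fit.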
PI5P4K alpha inh = PI5P4K alpha (human) kinase inhibition; P48426; max response, %; 1.2% of 330,000 active; PI5P4Kalpha enzyme, ADP-Glo luminescence, 60 min; active compounds read low; active means max response of -50% or lower; inconclusive means between -30% and -50%; inactive means -30% or higher; further: value at the top dose of about 77 µM; on the % scale 0 is the no-effect control and ±100 the full control effect
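qHTS, 1536-well: enzyme/substrate mix, compound by pin tool, 5 microM ATP final; RT 60 min; ADP-Glo reagents 1 (45 min) then 2 (30 min); luminescence.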
Pin1 inhibitor = blocks the human prolyl isomerase Pin1; 0.009% of 390,000 active; Pin1 FP peptide displacement, HiFluor488, 10 min; Potency, µM (titrated, usually from 115 µM), without a hit: at the highest dose activity, negative = inhibition, actives largely listed as inhibitors; active means well fitted inhibition curve with a large enough effect in the polarisation, with a control signal flat, not every such curve was filed as active; inconclusive means small, poorly fitted or top-dose-only effect, or effect the other way, or a change in a side signal; inactive means no such curve, though single readings can be large or run the other way; the % refers to the polarisation; further: potency means the concentration at half of the fitted maximal effect; on the % scale 0 is the no-effect control and ±100 the full control effect
Target sequence (Q13526 whole entry, looked up): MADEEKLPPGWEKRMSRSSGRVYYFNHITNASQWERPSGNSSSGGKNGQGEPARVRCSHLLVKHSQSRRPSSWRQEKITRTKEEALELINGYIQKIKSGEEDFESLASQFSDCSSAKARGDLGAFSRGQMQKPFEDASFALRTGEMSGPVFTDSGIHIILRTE
GRP78 ERSR act = inducers of ER stress response in human glioma cells | U87-MG GRP78 promoter luciferase reporter, 16 h | Potency, µM, for the others: at the top dose activation, most hits filed as activators | 0.02% of 420,000 active | AID 602332; further: potency means the concentration at half of the fitted maximal effect; series mostly up to about 76 µM; % of control where 0% means no effect; nearly all actives have a fitted effect of over 35% in size
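ERSR induction read as luciferase luminescence (Bright-Glo, 10 min at room temperature) in stably transfected human U87-MG glioma cells exposed to compounds for 16 h, using GRP78 as sensor.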
ADP-Glo interf = counter-screen for PI5P4K inhibitors: ADP-Glo detection interference, no enzyme; 1,100 tested, under 10 active; Potency, µM (doses to about 76.9 µM), for inactives: at the highest dose activity change, negative = inhibition, usual class: inhibitors; ADP-Glo detection counter-screen, luciferase luminescence, no enzyme; shares compounds with PI5P4K alpha inh; AID 743285
The depositor's hits bear a star; i = inactive; u = inconclusive; x = not tested or not shown; [ ] = dose if it differs, or a comment. Unless noted, the call rests on the fitted dose curve; in most records, active means well fitted curve in the direction sought with a large enough effect; inconclusive means small, poorly fitted or top-dose-only effect, or another doubt; inactive means no such curve, though single readings can be large; an effect the other way counts as inactive or inconclusive.

SMILES	PGK inhibitor	WRN helicase inh	FEN1 inh	PI5P4K alpha inh	Pin1 inhibitor	GRP78 ERSR act	ADP-Glo interf
COc1ccccc1-c1nc2ccccc2n(CC(C)C)c1=O	x	-10%	x	-72*	x	x	-11%
O=c1cc(CSc2nnc(-c3cccs3)n2Cc2ccccc2)nc2sc3ccccc3n12	-1%	-9%	-1%	-51*	u	6%	6%
CC[C@]12c3[nH]c4cc(-c5ccco5)ccc4c3CCN1C(=O)[C@@H](CC(=O)NCCC1=CCCCC1)C[C@@H]2C(=O)N1CCN(C(=O)c2ccco2)CC1	-12%	-5%[11.6 µM]	-7%	-73*	11%	-2%	1%
COc1cc(OC)cc(C(=O)NCC2Cc3cccc(-c4nc(C)cnc4C)c3O2)c1 (stereo not given)	x	x	x	x	x	-1%	x
CCCCn1c(N)c(N(CC(C)C)C(=O)c2cc(-c3ccco3)nc3ccccc23)c(=O)[nH]c1=O	0%	-25%	9%	-59*	37%	-1%	3%
COC(=O)c1ccc2nc(-c3ccco3)c(Cc3ccc(OC)cc3C)n2c1	x	-34%	x	-80*	x	-5%	1%
CC(NC(=O)CSc1nc2sc3c(c2c(=O)n1-c1ccccc1)CCCC3)c1ccccc1 (stereo not given)	-3%	-4%	13%	x	2%	-3%	x
COc1ccc(C(=O)NCc2nnc(SC)n2C2CCCCC2)cc1	-1%	-3%	-3%	-54*	1%	-1%	9%
O=C(COc1ccc(Cl)cc1)NC1=NN(c2ccccc2)C(=O)C1	-1%	-23%	-25%	-58*	-18%	u	-2%
Nc1ccccc1N=c1ssnc1Cl	-5%	-3%	1%	u	-5%	8%	x
CCOc1ccc(S(=O)(=O)N2CCN(c3ccc(C)cc3C)CC2)cc1	1%	-6%	6%	-110*	6%	-3%	-2%
CCS(=O)(=O)NCc1c(C)ncc2c1CCN(C(=O)c1ccc(F)cc1)C2	x	x	x	x	x	3%	x
CC(=O)Nc1cccc2cc(O)ccc12	-4%	-21%	-16%	-63*	u	-2%	3%
CCCCCCC(=O)N(O)C1CC(=O)N(c2ccc(Br)cc2)C1=O (stereo not given)	-1%	0%	-6%	x	7%	10%	x
O=C(NCC1(N2CCOCC2)CCCCCC1)c1cnn(-c2nccc(-c3ccco3)n2)c1C1CC1	x	x	x	x	x	-4%	x
O=C(c1cccc(F)c1F)N1CCOc2ccc(CN3CCN(Cc4ccccn4)CC3)cc2C1	x	x	x	x	x	-2%	x
COC(=O)c1[nH]cnc1C(=O)c1ccccc1	-9%	-15%	21%	-61*	3%	-13%	2%
NC(=O)N=Nc1c(O)[nH]c2ccc([N+](=O)[O-])cc12	-8%	-29%	-29%	0	u	-2%	x
COc1ccc2c(c1)C=C(CN1CCN(Cc3ccccc3C)C(CCO)C1)CO2 (stereo not given)	-5%	0%[11.6 µM]	-27%	-2	u	-2%	0%
COc1ccc(N2CCN(C(=O)Cc3ccc(S(=O)(=O)N4CCOCC4)s3)CC2)cc1	-23%	u	-20%	-71*	u	-5%	2%
COc1cc(/C=C(\C#N)C(=O)NCCc2ccccc2)cc(OC)c1O	3%	-6%	9%	u	u	-2%	x
COc1cc(/C=C2\NC(=S)N(C)C2=O)ccc1O	i	-8%	-18%	-5	u	1%	x
COC(=O)CNC(=O)C1Cc2ccccc2CN1S(=O)(=O)c1cccs1 (stereo not given)	-8%	-4%[11.6 µM]	-5%	-5	-7%	2%	-4%
COC(=O)c1c[nH]c(=O)c2ccccc12	-8%	8%	0%	-56*	-6%	-3%	-7%
COCCCOc1ccnc(CS(=O)c2nc3ccccc3[nH]2)c1C (stereo not given)	-3%	-8%	-9%	u	7%	0%	x
Cc1ccc2nc(SCC(=O)N3CCN(C(=O)c4ccco4)CC3)[nH]c2c1	-1%	6%	-7%	-10	-6%	1%	x
